Source: PubChem BioAssay (The Scripps Research Institute Molecular Screening Center)
GPR151 ag – activates the human receptor GPR151 | Q8TDV0 | PathHunter beta-arrestin GPR151 cells, luminescence | activation, % at 11.2 µM | hit rate 1% among 650,000; in the data active = activation above about 4.9%
Target sequence (Q8TDV0 whole entry, looked up): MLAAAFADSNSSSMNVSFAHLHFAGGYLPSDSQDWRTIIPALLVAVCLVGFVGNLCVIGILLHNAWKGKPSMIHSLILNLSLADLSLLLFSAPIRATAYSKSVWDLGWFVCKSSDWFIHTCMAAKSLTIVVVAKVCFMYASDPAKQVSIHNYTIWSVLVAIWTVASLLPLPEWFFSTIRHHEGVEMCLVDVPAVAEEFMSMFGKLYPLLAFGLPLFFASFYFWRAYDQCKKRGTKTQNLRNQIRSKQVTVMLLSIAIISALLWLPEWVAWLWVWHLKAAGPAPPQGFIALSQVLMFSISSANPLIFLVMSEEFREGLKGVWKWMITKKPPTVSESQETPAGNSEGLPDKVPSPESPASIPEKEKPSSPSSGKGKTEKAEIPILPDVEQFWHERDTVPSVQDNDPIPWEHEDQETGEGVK
FBW7 activator – activators of human E3 ligase FBW7; Q969H0; normalized activity (activation), % at 26.1 µM; hit rate 0.13% among 650,000; AlphaScreen FBW7–phospho-cyclin E peptide binding, activator screen; AID 1259310; in the data active = normalized activity above about 1.9%;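 also: purified mutant Fbw7 with reduced substrate affinity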
TEAD-YAP block – TEAD-YAP interaction inhibition | AID 1259422 | HEK-TIYL cells, TEAD-Gal4/YAP UAS-luciferase luminescence | hit rate 1.4% among 640,000 | inhibition, % at 9.12 µM; in the data active = inhibition above about 32%
MITF primary – human MITF inhibition, primary screen. O75030. AlphaScreen MITF homodimerization, bead proximity signal. inhibition, % at 2.6 µM. hit rate 0.91% among 650,000. AID 1259374; in the data active = inhibition above about 50%
Hits are given with their value; – = inactive; ! = not confirmed by another sample. The list is not random: actives were taken first. Their share in the collection is about 3.5%.

SMILES | GPR151 ag | FBW7 activator | TEAD-YAP block | MITF primary
C=CCc1cccc(/C=N\N2CCN(c3ccccc3OC)CC2)c1O | – | – | – | –
COc1cc(C(=O)NN=C2CCC(c3ccccc3)CC2)cc(OC)c1OC (stereo unspecified) | – | – | 61 | –
CC(=O)Oc1ccc2cc(-c3ccc4c(c3)OCCO4)c(=O)oc2c1 | – | – | 63 | –
CC(=O)CC(=O)Nc1cccc(Cl)c1 | – | – | – | –
CCc1ccc(NC(=O)C(=O)NNC(=O)c2cccc(OC)c2)cc1 | – | – | – | –
CC(=O)NC(c1ccccc1Cl)c1cc([N+](=O)[O-])c2cccnc2c1O (stereo unspecified) | – | – | – | 90
CC(=O)N1CCc2c(sc(NC(=O)c3ccc4c(c3)OCCO4)c2C#N)C1 | – | – | 39.6 | –
CN(C)CCNC(=O)c1cc2c(-c3ccc(Cl)cc3)nn(C)c2s1 | – | – | 68 | –
O=C(OCc1cc(=O)n2c(n1)sc1ccccc12)C12CC3CC(CC(O)(C3)C1)C2 | – | – | 75.1 | –
COc1ccc(C2C(C(=O)N(C)CCc3ccccn3)c3ccccc3C(=O)N2Cc2ccc(F)cc2)cc1 (stereo unspecified) | – | – | – | –
Cc1ccc(-c2cccc3cnc(Nc4ccc(-n5cnc(N6CCOCC6)n5)cc4)nc23)cn1 | – | – | 49 | –
CCN1CCN(c2nc3ccc(OC(=O)COc4ccccc4)cc3s2)CC1 | – | – | – | –
Cc1cc(N/N=C/c2ccc(O)c(C)c2O)nc(-c2ccccc2O)n1 | – | – | 42 | –
CCOC(=O)N1CCC(NS(=O)(=O)c2ccc3[nH]c4c(c3c2)CCCC4)CC1 | – | – | 57 | –
Cc1cc(N2CCOCC2)nc(Nc2ccc(NC(=O)COc3ccccc3)cc2)n1 | – | – | 80.8 | –
COc1cc(NC(=O)COc2ccc(Cl)c(C)c2)cc(OC)c1 | – | – | – | –
CCOC(=O)c1cnc2c(OC)cccc2c1Nc1ccccc1OC | – | – | – | –
CCNC(=O)c1ccc(-c2ccccc2)cc1 | – | – | – | –
COc1ccc(-n2nc([N+](=O)[O-])c(=Nc3ccccc3)n2O)cc1 | – | – | 54 | –
O=[N+]([O-])c1cccc(C2Nc3ccc4ccccc4c3C3C=CCC32)c1 (stereo unspecified) | – | – | 40.2 | –
COc1cc(OC)cc(C(=O)Nn2c(-c3cccc(C)c3)nc3ccccc3c2=O)c1 | – | 1.9 | – | –
O=S(=O)(c1ccc(F)cc1)N1CCN(C2CCCCCC2)CC1 | – | – | – | –
CCOC(=O)c1cnc2c(Cl)cccc2c1NCc1ccco1 | – | – | – | –
CSc1cccc(NC(=O)CCNS(=O)(=O)c2ccc3[nH]c(=O)ccc3c2)c1 | – | – | – | –
COc1ccccc1NC(=O)c1cnc(N2CCN(c3ncccn3)CC2)c2ccccc12 | – | – | 60 | –
SMILES | GPR151 ag | FBW7 activator | TEAD-YAP block | MITF primary
CCOc1cc(/C=N/NC(=O)Cn2c3ccccc3c(=O)c3ccccc32)ccc1O | – | – | 59 | –
Cc1cc2c(cc1C)n(C1CC(=O)C3OCC1O3)c(=S)n2Cc1ccccc1Cl (stereo unspecified) | – | – | 48 | –
Cc1cccc(N2C(=O)/C(=C/C=C/c3ccco3)C(=O)NC2=S)c1 | – | – | – | 58
CC(Oc1cccc(Cl)c1)C(=O)Nc1ccc(F)c([N+](=O)[O-])c1 (stereo unspecified) | – | – | 34 | –
O=C1c2ccccc2CN1c1ccccc1 | – | – | – | –
CC(Oc1ccccc1)C(=O)NCc1nc(-c2ccccc2)no1 (stereo unspecified) | – | – | – | –
CS(=O)(=O)N1CCN(Cc2ccc(Cl)cc2)CC1 | – | – | 41 | –
Cc1nc2c(C(=O)Nc3ccc(Cl)cc3)snc2c(=O)[nH]1 | – | – | – | –
COc1cccc(/C=N/NC(=O)c2cc(C34CC5CC(CC(C5)C3)C4)[nH]n2)c1O | – | – | 40.5 | –
CCCCOc1ccc(C(=O)Nc2nnc(CC)s2)cc1 | – | – | – | –
Cc1ccc(OCC(=O)Nc2nccs2)cc1C | – | – | 75 | –
Cc1cc(C(=O)COC(=O)c2ccccc2Br)c(C)n1CC1CCCO1 (stereo unspecified) | – | – | 92 | –
O=C(N/N=C/c1ccc(O)cc1)c1n[nH]c2c1CCC2 | – | – | 58.7 | –
CCOC(=O)C1=C(C)Nc2ncnn2C1c1cc(Br)c(OC)c(OC)c1 (stereo unspecified) | – | – | 50 | –
N=C1c2ccccc2CN1NC(=O)COc1ccc(OCc2ccccc2)cc1 | – | – | – | –
O=C(CN1C(=O)C2C3CCC(C3)C2C1=O)N1CCCC(c2ncncc2-c2ccncc2)C1 (stereo unspecified) | – | – | – | –
COc1ccccc1-c1cnc2ccc(NCc3cc(OC)c(OC)c(OC)c3)nn12 | – | – | 58.8 | –
COc1cccc(C(=O)NC(=S)Nc2ccc(NC(=O)C(C)C)cc2)c1 | – | – | – | –
CCOC(=O)C1=C(C)NC(=S)NC1c1c(O)ccc2ccccc12 (stereo unspecified) | – | – | – | –
Cn1c2ccccc2n2cc(-c3ccccc3)nc12 | – | – | – | –
COc1ccc(-c2cc3ccc(O)c(CN4CCOCC4)c3oc2=O)cc1 | – | – | – | –
COc1cc(OC)nc(CSc2ccc(NC(=O)CCl)cc2)n1 | – | – | 36 | –
c1ccc(COc2ccc(OCCCCN3CCNCC3)cc2)cc1 | – | – | – | 56
Nc1nc(NCc2cccc(C(F)(F)F)c2)cc(-c2csc3ccccc23)n1 | – | – | 53 | –
CCN1CCN(c2ncnc3c(-c4ccc(OC)cc4)nsc23)CC1 | – | – | – | –
SMILES | GPR151 ag | FBW7 activator | TEAD-YAP block | MITF primary
CC(=O)Nc1ccc(NC(=O)CCn2c(=S)oc3ccccc32)cc1 | – | – | – | –
O=C(CCc1nnc(Cc2c[nH]c3ccccc23)o1)N1CCCCC1CCc1ccccn1 (stereo unspecified) | – | – | – | –
Oc1ccc(CCNc2nc(NCc3cccnc3)nc3c2ncn3-c2ccccc2)cc1 | – | – | 54 | –
Cn1c(=O)[nH]c(=O)c2c1nc(N1CCN(CCO)CC1)n2CCCc1ccccc1 | – | – | – | –
CCOC(=O)c1cnc2c(OC)cccc2c1NCc1ccco1 | – | – | 46 | –
COc1cc(/C=C2\SC(=Nc3cc(C)cc(C)c3)NC2=O)cc(Cl)c1O | – | – | – | –
COc1ccc(C(C)C)cc1-c1cnc2ccc(NCc3ccco3)nn12 | – | – | 59 | –
NS(=O)(=O)c1ccc(N=Cc2c(O)n(Cc3ccco3)c(=O)[nH]c2=O)cc1 | – | – | – | 79
Nn1c(COc2ccccc2)nnc1SCC(=O)Nc1ccc(Cl)c(Cl)c1 | – | – | – | –
COc1ccc(Cl)cc1NC1=C(Cl)C(=O)N(c2ccc(C)cc2)C1=O | – | – | 45 | –
CC(C)(C)c1csc(NC(=O)c2ccc(S(=O)(=O)N3CCOCC3)cc2)n1 | – | – | 36.1 | –
O=C(CCl)Nc1nnc(-c2ccccc2)o1 | – | – | – | –
c1cc(-c2ccnc(Nc3ccc(-n4cnc(N5CCOCC5)n4)cc3)n2)cc(N2CCOCC2)c1 | – | – | 43 | –
